According to PubChem BioAssay (EPA / NIEHS):
Results filed as inconclusive are left out. A structure can be active in one record and inactive in another. Active and inactive are the calls of the source. How the source made its calls, unless noted: active means hit-call score of the fitted dose curve at least 0.9, where 1 is the maximum; inconclusive means response in the unintended direction; inactive means score below 0.9.

Key:
[1] = molecular target: human Peroxisome Proliferator-activated Receptor alpha (PPARa), PPARA (gene 5465) (UniProt Q07869); assay: ATG_PPARa_TRANS: Attagene TRANS-FACTORIAL HepG2 Assay for human Peroxisome Proliferator-activated Receptor alpha (PPARa) (AID 2283001)
How it was run: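 Exposure: 24 h, transiently transfected HepG2 cells. Endpoint: GAL4-UAS reporter mRNA, RT-PCR with capillary electrophoresis fluorescence. Baseline: DMSO; increases fitted.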

[2] = molecular target: human Peroxisome Proliferator-activated Receptor delta (PPARd), PPARD (gene 5467) (UniProt Q03181); assay: ATG_PPARd_TRANS: Attagene TRANS-FACTORIAL HepG2 Assay for human Peroxisome Proliferator-activated Receptor delta (PPARd) (AID 2283002)
How it was run: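 HepG2 cells transiently transfected with multiplexed GAL4-UAS reporter units and exogenous chimeric NR-Gal4 proteins; 24 h compound exposure. Reporter mRNA measured by RT-PCR, 6-FAM labelling, HpaI digestion and capillary electrophoresis; gain of signal versus DMSO.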

[3] = read-out: Intercellular Adhesion Molecule 1 (ICAM1), ICAM1 (gene 3383); assay: BSK_3C_ICAM1: BioMAP Diversity Plus: 3C Assay for Intercellular Adhesion Molecule 1 (ICAM1) Biomarker Activity (AID 2283003; active means hit-call score of the fitted dose curve at least 0.9, where 1 is the maximum; inactive means score below 0.9); settings: primary human endothelial cells (HUVEC); actives raise or lower the signal
How it was run: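 ELISA read-out of ICAM-1; HUVEC (primary human), 3C system, 24 h post-dosing; bidirectional fit vs DMSO baseline.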

[4] = BSK_3C_Proliferation: Cell Proliferation Assessment in the BioMAP Diversity Plus: 3C Assay (AID 2283006; active means hit-call score of the fitted dose curve at least 0.9, where 1 is the maximum; inactive means score below 0.9;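 on AC50: potency may reflect either rise or fall in cell number versus DMSO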); settings: primary human endothelial cells (HUVEC)
How it was run: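 HUVEC, sub-confluent; 48 h chemical exposure; 10% TCA fix, 0.1% SRB stain, A560 total protein. Gain or loss of signal fitted both directions vs DMSO control.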

[5] = molecular target: Peroxisome proliferator-activated receptor gamma (Homo sapiens) (UniProt P37231); assay: ATG_PPARg_TRANS: Attagene TRANS-FACTORIAL HepG2 Assay for human Peroxisome Proliferator-activated Receptor-gamma (PPARg) (AID 2283007)
How it was run: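 Liver-derived HepG2 cells expressing an exogenous NR-Gal4 chimera alongside GAL4-UAS reporter genes; 24 h exposure. Fluorescence of reporter RT-PCR products, separated by capillary electrophoresis, gives mRNA induction relative to DMSO.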

[6] = molecular target: human RAR-related Orphan Receptor beta (RORb), RORB (gene 6096) (UniProt Q92753); assay: ATG_RORb_TRANS: Attagene TRANS-FACTORIAL HepG2 Assay for human RAR-related Orphan Receptor beta (RORb) (AID 2283010)
How it was run: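 HepG2, transient MRTU transfection (GAL4-UAS reporters, exogenous NR-Gal4 chimeras); 24 h compound exposure; total RNA → RT-PCR → 6-FAM primer extension → HpaI digest → CE fluorescence. Positive direction vs DMSO baseline.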

[7] = molecular target: human RAR-related Orphan Receptor gamma (RORg), RORC (gene 6097) (UniProt P51449); assay: ATG_RORg_TRANS: Attagene TRANS-FACTORIAL HepG2 Assay for human RAR-related Orphan Receptor gamma (RORg) (AID 2283011)
How it was run: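 Reporter transcripts from a transfected RORg-GAL4 chimera in HepG2 cells were quantified 24 h after dosing by RT-PCR, 6-FAM labelling, HpaI digestion and capillary electrophoresis; increases over DMSO baseline were fitted.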

[8] = molecular target: human Retinoid X Receptor beta (RXRb), RXRB (gene 6257) (UniProt P28702); assay: ATG_RXRb_TRANS: Attagene TRANS-FACTORIAL HepG2 Assay for human Retinoid X Receptor beta (RXRb) (AID 2283013)
How it was run: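 Read-out: reporter mRNA induction via RT-PCR plus capillary electrophoresis fluorescence, analysed as signal increase relative to DMSO. Cells were human HepG2, transiently transfected with GAL4-UAS reporter constructs and chimeric receptor-Gal4 fusions, dosed for 24 h.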

[9] = read-out: E-selectin (Homo sapiens) (UniProt P16581); assay: BSK_3C_Eselectin: BioMAP Diversity Plus: 3C Assay for Eselectin Biomarker Activity (AID 2283015; active means hit-call score of the fitted dose curve at least 0.9, where 1 is the maximum; inactive means score below 0.9;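 further: cell surface E-selectin protein quantified by ELISA 24 h after dosing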); settings: primary human endothelial cells (HUVEC); actives raise or lower the signal
How it was run: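 E-selectin ELISA readout, fitted bidirectionally relative to DMSO, taken 24 h post-dosing in HUVEC cultures of the 3C system. Overt cytotoxicity tracked with sulforhodamine B staining of parallel wells.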

[10] = read-out: Interleukin-1 alpha (IL1a), IL1A (gene 3552); assay: BSK_BE3C_IL1a: BioMAP Diversity Plus: BE3C Assay for Interleukin-1 alpha (IL1a) Biomarker Activity (AID 2283016; active means hit-call score of the fitted dose curve at least 0.9, where 1 is the maximum; inactive means score below 0.9); settings: primary human bronchial epithelial cells; actives raise or lower the signal
How it was run: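 ELISA read-out of IL-1a from human lung bronchial epithelial primary cells, 24 h post-dose. Gain or loss of signal fitted relative to DMSO negative control.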

[11] = read-out: Monocyte Chemoattractant Protein-1 (MCP1), CCL2 (gene 6347); assay: BSK_3C_MCP1: BioMAP Diversity Plus: 3C Assay for Monocyte Chemoattractant Protein-1 (MCP1) Biomarker Activity (AID 2283017; active means hit-call score of the fitted dose curve at least 0.9, where 1 is the maximum; inactive means score below 0.9); settings: primary human endothelial cells (HUVEC); actives raise or lower the signal
How it was run: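 MCP-1 was measured by ELISA 24 h after dosing in primary HUVEC 3C cultures and fitted in both directions relative to DMSO; cytotoxicity was checked by SRB total-protein staining in parallel wells.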

[12] = read-out: Monocyte Chemoattractant Protein-1 (MCP1), CCL2 (gene 6347); assay: BSK_4H_MCP1: BioMAP Diversity Plus: 4H Assay for Monocyte Chemoattractant Protein-1 (MCP1) Biomarker Activity (AID 2283018; active means hit-call score of the fitted dose curve at least 0.9, where 1 is the maximum; inactive means score below 0.9); settings: primary human endothelial cells (HUVEC); actives raise or lower the signal
How it was run: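 HUVEC primary cells, 24 h post-dose, MCP-1 by ELISA. Gain or loss of signal fitted bidirectionally vs DMSO baseline. Cytotoxicity: SRB stain (0.1% after 10% TCA fixation), read 560 nm, parallel cultures.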

[13] = read-out: Interleukin-8 (IL8), CXCL8 (gene 3576); assay: BSK_3C_IL8: BioMAP Diversity Plus: 3C Assay for Interleukin-8 (IL8) Biomarker Activity (AID 2283020; active means hit-call score of the fitted dose curve at least 0.9, where 1 is the maximum; inactive means score below 0.9); settings: primary human endothelial cells (HUVEC); actives raise or lower the signal
How it was run: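 HUVEC, 3C stimulation; 24 h compound exposure; IL-8 read by ELISA; gain or loss of signal fitted relative to DMSO control.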

[14] = molecular target: human Retinoic Acid Receptor beta (RARb), RARB (gene 5915) (UniProt P10826); assay: ATG_RARb_TRANS: Attagene TRANS-FACTORIAL HepG2 Assay for human Retinoic Acid Receptor beta (AID 2283004)
How it was run: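 Induction of reporter mRNA from a chimeric RARb-Gal4 construct was measured by RT-PCR, FAM labelling, HpaI digestion and capillary electrophoresis. Measurements followed 24 h compound treatment of transiently transfected human HepG2 liver cells, with DMSO as baseline.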

[15] = molecular target: human Retinoic Acid Receptor gamma (RARg), RARG (gene 5916) (UniProt P13631); assay: ATG_RARg_TRANS: Attagene TRANS-FACTORIAL HepG2 Assay for human Retinoic Acid Receptor gamma (RARg) (AID 2283009)
How it was run: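 Readout: reporter transcript levels via RT-PCR, 6-FAM primer-extension labelling, HpaI digestion and capillary electrophoresis. Cells: HepG2 carrying transfected RARg-GAL4 chimera plus UAS reporter set. Dosing 24 h; DMSO negative control.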

[16] = molecular target: Retinoic acid receptor RXR-alpha (Homo sapiens) (UniProt P19793); assay: ATG_RXRa_TRANS: Attagene TRANS-FACTORIAL HepG2 Assay for human Retinoid X Receptor alpha (RXRa) (AID 2283012)
How it was run: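 Read-out: fluorescent reporter-transcript fragments quantified by capillary electrophoresis after RT-PCR. Transiently transfected HepG2 cells carrying GAL4-UAS reporters and NR-GAL4 chimeras were exposed to chemical for 24 h; activity scored as increase over DMSO.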

[17] = molecular target: human Thyroid Receptor alpha (THRa1), THRA (gene 7067) (UniProt P10827); assay: ATG_THRa1_TRANS: Attagene TRANS-FACTORIAL HepG2 Assay for human Thyroid Receptor alpha (THRa1) (AID 2283014)
How it was run: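 Transcripts from GAL4-UAS-driven reporters, measured after 24 h compound exposure by RT-PCR plus capillary electrophoresis of 6-FAM-labeled fragments, were fitted for gain of signal relative to DMSO. Cells: transiently transfected HepG2 expressing NR-Gal4 chimeras.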

[18] = molecular target: Nuclear receptor subfamily 1 group I member 2 (Homo sapiens) (UniProt O75469); assay: ATG_PXR_TRANS: Attagene TRANS-FACTORIAL HepG2 Assay for human Pregnane X Receptor (PXR) (AID 2283008)
How it was run: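 Multiplexed TRANS reporter panel in HepG2; this component tracks PXR-Gal4-driven reporter mRNA after 24 h dosing, measured by RT-PCR with capillary electrophoresis fluorescence, fitted against DMSO.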

[19] = molecular target: Retinoic acid receptor alpha (Homo sapiens) (UniProt P10276); assay: ATG_RARa_TRANS: Attagene TRANS-FACTORIAL HepG2 Assay for human Retinoic Acid Receptor alpha (RARa) (AID 2283005)
How it was run: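 HepG2 cells transiently transfected with multiple reporter units expressing chimeric RARα-GAL4 fusion, with GAL4-UAS-driven reporters. After 24 h compound exposure, reporter mRNA induction quantified by RT-PCR and capillary electrophoresis with fluorescent labeling; gain-of-signal fitted relative to DMSO control.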

[20] = read-out: Human Leukocyte Antigen - DR isotype (HLADR), HLA-DRA (gene 3122); assay: BSK_3C_HLADR: BioMAP Diversity Plus: 3C Assay for Human Leukocyte Antigen - DR isotype (HLADR) Biomarker Activity (AID 2283019; active means hit-call score of the fitted dose curve at least 0.9, where 1 is the maximum; inactive means score below 0.9); settings: primary human endothelial cells (HUVEC); actives raise or lower the signal
How it was run: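 Bidirectional fitting against DMSO was applied to the HLA-DR ELISA signal from human umbilical vein endothelial cells, 24 h post-dose. Cytotoxicity came from parallel SRB total-protein staining; 3C proliferation was counted by SRB at 48 h.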

Measured: AC50

Sequence of E-selectin (Homo sapiens) (P16581 whole entry, looked up): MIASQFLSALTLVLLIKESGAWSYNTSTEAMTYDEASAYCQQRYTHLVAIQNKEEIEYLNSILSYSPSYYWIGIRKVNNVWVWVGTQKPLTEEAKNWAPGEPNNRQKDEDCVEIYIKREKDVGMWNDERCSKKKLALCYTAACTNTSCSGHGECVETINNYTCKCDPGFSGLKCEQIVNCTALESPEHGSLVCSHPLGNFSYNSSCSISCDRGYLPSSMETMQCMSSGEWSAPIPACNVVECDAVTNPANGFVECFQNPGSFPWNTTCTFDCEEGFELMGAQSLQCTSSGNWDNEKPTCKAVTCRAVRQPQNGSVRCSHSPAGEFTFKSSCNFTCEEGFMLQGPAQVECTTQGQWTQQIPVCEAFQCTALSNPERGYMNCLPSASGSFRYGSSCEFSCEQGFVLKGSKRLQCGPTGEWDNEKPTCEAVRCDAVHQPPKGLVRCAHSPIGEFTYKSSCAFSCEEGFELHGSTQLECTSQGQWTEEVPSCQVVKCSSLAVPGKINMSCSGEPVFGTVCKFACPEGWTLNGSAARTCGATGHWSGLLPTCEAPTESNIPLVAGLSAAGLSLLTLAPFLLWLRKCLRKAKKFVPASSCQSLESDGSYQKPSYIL
Sequence of human Retinoid X Receptor beta (RXRb), RXRB (gene 6257) (P28702 whole entry, looked up, the tested form may be a part): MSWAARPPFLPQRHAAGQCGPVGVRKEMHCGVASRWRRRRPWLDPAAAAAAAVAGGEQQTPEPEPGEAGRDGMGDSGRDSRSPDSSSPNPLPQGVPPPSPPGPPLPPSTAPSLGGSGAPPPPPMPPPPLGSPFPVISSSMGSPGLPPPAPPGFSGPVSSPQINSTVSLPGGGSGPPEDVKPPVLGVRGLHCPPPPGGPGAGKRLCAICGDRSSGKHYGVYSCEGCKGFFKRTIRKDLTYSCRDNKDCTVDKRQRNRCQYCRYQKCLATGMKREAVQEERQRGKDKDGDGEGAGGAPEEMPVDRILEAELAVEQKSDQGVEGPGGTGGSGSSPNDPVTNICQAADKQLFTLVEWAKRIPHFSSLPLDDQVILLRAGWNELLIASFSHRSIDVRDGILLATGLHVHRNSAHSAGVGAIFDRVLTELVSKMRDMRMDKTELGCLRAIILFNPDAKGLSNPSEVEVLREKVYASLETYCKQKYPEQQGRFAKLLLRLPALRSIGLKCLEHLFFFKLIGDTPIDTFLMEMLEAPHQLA
Sequence of human Peroxisome Proliferator-activated Receptor alpha (PPARa), PPARA (gene 5465) (Q07869 whole entry, looked up, the tested form may be a part): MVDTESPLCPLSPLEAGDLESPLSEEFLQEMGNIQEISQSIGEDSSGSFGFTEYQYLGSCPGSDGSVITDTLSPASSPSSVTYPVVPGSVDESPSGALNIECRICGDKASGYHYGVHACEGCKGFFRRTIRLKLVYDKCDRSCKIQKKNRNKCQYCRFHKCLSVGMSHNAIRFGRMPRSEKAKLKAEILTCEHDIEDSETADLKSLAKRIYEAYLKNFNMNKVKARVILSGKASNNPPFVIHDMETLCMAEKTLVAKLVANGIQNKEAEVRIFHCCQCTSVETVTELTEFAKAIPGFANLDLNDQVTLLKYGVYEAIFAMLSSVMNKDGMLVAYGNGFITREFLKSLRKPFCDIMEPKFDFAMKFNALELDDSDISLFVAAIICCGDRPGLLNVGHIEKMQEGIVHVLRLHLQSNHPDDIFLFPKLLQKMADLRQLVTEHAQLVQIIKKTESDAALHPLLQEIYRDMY
Sequence of Peroxisome proliferator-activated receptor gamma (Homo sapiens) (P37231 whole entry, looked up, the tested form may be a part): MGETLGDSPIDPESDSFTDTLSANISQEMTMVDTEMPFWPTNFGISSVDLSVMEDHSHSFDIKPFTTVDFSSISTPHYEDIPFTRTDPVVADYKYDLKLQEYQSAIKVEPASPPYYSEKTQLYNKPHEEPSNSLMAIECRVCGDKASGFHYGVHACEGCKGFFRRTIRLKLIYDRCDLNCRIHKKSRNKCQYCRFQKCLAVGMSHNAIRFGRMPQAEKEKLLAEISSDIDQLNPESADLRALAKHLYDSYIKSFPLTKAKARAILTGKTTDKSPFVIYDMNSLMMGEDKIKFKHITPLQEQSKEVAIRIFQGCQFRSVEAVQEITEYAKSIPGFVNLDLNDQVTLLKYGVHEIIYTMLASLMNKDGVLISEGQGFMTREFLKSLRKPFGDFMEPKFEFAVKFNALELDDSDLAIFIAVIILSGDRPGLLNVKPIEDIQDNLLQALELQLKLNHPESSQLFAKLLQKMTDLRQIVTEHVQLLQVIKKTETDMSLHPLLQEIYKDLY
Sequence of Retinoic acid receptor RXR-alpha (Homo sapiens) (P19793 whole entry, looked up, the tested form may be a part): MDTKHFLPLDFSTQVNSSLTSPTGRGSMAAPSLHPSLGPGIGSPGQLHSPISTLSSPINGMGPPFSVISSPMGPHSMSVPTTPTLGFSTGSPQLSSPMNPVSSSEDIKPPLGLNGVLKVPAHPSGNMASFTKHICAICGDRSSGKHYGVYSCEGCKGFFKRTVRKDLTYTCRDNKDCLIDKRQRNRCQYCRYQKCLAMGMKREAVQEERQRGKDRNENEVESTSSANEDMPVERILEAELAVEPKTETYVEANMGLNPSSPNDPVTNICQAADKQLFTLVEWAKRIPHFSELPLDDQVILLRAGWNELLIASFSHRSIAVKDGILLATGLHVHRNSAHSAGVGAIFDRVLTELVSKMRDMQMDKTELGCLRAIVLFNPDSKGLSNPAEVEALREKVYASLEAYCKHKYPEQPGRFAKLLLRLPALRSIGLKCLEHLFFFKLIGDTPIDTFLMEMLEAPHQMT
Sequence of human RAR-related Orphan Receptor beta (RORb), RORB (gene 6096) (Q92753 whole entry, looked up, the tested form may be a part): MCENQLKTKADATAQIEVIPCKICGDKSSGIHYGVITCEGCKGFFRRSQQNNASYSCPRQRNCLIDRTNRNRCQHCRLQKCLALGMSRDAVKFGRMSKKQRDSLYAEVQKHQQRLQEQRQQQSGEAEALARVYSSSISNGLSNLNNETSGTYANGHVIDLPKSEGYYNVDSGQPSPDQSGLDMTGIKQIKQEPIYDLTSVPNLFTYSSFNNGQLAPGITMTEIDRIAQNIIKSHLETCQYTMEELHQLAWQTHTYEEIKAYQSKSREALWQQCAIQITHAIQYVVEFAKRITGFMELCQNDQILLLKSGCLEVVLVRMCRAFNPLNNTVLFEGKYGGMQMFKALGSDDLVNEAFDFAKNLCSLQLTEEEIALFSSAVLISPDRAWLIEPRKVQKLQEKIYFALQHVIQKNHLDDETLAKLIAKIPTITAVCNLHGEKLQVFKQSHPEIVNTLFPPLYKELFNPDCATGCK
Sequence of human Peroxisome Proliferator-activated Receptor delta (PPARd), PPARD (gene 5467) (Q03181 whole entry, looked up, the tested form may be a part): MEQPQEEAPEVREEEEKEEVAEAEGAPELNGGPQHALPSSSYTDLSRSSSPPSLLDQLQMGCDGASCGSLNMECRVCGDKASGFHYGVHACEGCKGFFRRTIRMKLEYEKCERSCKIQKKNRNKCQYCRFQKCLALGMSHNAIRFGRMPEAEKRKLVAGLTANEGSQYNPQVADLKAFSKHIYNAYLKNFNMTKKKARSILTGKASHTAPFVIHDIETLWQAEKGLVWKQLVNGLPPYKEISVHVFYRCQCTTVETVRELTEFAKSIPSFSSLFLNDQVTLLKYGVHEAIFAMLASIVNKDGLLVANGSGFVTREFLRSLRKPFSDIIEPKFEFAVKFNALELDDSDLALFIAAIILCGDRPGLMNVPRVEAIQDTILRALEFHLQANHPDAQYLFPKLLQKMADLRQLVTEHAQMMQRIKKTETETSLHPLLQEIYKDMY
Sequence of human Thyroid Receptor alpha (THRa1), THRA (gene 7067) (P10827 whole entry, looked up, the tested form may be a part): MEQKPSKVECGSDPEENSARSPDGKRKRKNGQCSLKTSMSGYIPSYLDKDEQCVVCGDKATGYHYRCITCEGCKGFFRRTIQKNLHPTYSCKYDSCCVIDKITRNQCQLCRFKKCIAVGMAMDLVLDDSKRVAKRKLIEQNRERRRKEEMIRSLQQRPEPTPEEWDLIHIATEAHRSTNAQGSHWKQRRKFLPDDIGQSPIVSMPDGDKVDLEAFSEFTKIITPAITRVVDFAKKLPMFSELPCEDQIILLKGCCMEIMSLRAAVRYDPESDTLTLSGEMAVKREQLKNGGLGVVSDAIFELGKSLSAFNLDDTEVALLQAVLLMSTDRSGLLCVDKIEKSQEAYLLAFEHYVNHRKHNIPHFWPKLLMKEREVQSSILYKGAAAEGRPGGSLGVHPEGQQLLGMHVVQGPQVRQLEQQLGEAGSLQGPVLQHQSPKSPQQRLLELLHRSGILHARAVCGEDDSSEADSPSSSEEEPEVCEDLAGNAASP
Sequence of Nuclear receptor subfamily 1 group I member 2 (Homo sapiens) (O75469 whole entry, looked up, the tested form may be a part): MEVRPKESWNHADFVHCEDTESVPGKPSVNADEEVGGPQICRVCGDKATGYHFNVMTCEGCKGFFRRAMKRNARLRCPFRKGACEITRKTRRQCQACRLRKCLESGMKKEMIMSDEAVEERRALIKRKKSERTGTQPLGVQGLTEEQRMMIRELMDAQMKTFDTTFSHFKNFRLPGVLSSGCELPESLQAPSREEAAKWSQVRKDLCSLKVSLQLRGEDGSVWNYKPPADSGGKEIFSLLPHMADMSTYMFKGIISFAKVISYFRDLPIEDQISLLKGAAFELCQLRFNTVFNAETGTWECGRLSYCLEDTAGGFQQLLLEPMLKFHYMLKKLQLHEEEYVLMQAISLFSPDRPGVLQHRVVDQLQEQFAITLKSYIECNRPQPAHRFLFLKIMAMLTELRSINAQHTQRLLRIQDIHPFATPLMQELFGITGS
Sequence of human RAR-related Orphan Receptor gamma (RORg), RORC (gene 6097) (P51449 whole entry, looked up, the tested form may be a part): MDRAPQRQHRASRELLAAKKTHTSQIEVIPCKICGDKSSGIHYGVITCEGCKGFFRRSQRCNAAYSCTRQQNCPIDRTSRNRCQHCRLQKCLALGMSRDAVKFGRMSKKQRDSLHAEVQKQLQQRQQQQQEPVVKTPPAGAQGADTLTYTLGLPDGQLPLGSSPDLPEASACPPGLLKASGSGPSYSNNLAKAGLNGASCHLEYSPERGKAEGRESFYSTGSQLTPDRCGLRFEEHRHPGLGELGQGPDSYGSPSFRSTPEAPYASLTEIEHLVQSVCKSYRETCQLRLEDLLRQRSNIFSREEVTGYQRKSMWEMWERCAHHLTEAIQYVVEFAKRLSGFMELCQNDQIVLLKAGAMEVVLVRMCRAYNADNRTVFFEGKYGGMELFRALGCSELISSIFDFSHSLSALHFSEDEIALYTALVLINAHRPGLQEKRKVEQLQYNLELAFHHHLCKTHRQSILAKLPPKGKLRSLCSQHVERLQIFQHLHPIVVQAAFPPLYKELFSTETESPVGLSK

Nc1ncc([N+](=O)[O-])s1
inactive: [1] | [2] | [3] | [4] | [5] | [6] | [7] | [8] | [9] | [10] | [11] | [12] | [13]

Cc1ccc2ccccc2c1C
inactive: [1] | [2] | [14] | [5] | [15] | [6] | [16] | [17]
active: [8] 100 µM

CCC(=O)C(CC(C)N(C)C)(c1ccccc1)c1ccccc1 (stereo unspecified)
inactive: [1] | [3] | [4] | [5] | [18] | [15] | [16] | [8] | [17] | [10] | [11] | [12] | [13]

N#CN=C(N)N
inactive: [1] | [2] | [18] | [16]

CC(=O)[O][Hg][c]1ccccc1
inactive: [1] | [2] | [19] | [5] | [18] | [17]
active: [3] 2.69 µM | [4] 1.18 µM | [8] 14.8 µM | [10] 2.57 µM | [11] 0.964 µM | [12] 1.03 µM | [20] 0.317 µM | [13] 6 µM

CC(C)CCCCCCOC(=O)c1ccccc1C(=O)OCCCCCCC(C)C
active: [18] 1.84 µM
inactive: [1] | [2] | [3] | [4] | [6] | [9] | [10] | [11] | [12] | [13]

Clc1nc(Cl)nc(Cl)n1
inactive: [1] | [2] | [5] | [16] | [17]

C[C@@H]1C[C@@H]([C@H](O)CC2CC(=O)NC(=O)C2)C(=O)[C@@H](C)C1
inactive: [1] | [2] | [5] | [6] | [16] | [8] | [17]
active: [3] 12.5 µM | [4] 2.9 µM | [5] 23.4 µM | [10] 10.7 µM | [11] 8.41 µM | [12] 4.06 µM | [13] 6.06 µM

c1cc[c]([Hg][c]2ccccc2)cc1
active: [5] 25.2 µM
inactive: [1] | [2] | [18] | [6] | [16] | [8] | [17]

CC(C)(OO)c1ccccc1
inactive: [1] | [2] | [3] | [4] | [5] | [6] | [8] | [9] | [10] | [11] | [12] | [13]

CN(CCCC(=O)c1cccnc1)N=O
inactive: [1] | [2] | [18] | [6] | [7] | [16] | [8] | [17]
